Measured values: PubChem BioAssay

target: PEG-3 (UniProt Q6IN02); assay: inhibition of PEG-3 promoter-driven reporter – cell-based, HeLa, luciferase, CREF/GAPDH counter-screen panel, dose response (AID 624167); settings: CREF/GAPDH counter-screens; HeLa PEG-Prom luciferase reporter, overnight, run 1, dose range 1, at 100 µM (top of the series) unless noted
Sequence (Q6IN02 whole entry, looked up): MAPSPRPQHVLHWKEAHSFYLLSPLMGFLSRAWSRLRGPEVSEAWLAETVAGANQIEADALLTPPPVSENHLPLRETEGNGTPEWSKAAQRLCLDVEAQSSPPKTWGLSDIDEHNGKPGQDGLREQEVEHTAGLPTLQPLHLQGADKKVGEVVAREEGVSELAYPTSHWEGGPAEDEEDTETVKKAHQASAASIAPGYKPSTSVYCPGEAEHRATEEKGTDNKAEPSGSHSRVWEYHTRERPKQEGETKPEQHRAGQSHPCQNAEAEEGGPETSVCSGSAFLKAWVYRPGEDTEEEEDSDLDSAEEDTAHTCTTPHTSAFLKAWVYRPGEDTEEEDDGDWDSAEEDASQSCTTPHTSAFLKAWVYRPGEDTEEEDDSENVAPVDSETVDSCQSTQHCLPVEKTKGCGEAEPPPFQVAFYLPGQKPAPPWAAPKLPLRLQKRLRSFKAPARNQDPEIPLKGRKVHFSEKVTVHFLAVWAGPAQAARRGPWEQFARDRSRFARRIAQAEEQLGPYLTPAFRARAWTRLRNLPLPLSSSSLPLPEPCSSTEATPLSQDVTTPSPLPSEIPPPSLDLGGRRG

**Q.** With `COc1ccc(/C=C2\SC(=S)N(CCCC(=O)NNC(=O)c3ccccc3O)C2=O)cc1` as the molecule, how does the inhibition read?
**A.** 89.6%

**Q.** For `Cc1ccc(/C=C2\SC(=S)N(CCCC(=O)NNC(=O)c3ccccc3O)C2=O)cc1`, which inhibition is on record?
**A.** 81.6%

**Q.** For `O=C(Nc1ncc([N+](=O)[O-])s1)c1ccc2c(c1)OCO2`, which inhibition is on record?
**A.** 96.1%

**Q.** `CN(C(=O)COC(=O)/C=C/c1cccc([N+](=O)[O-])c1)C1CCS(=O)(=O)C1` (stereo not drawn) was tested. Which inhibition did it give?
**A.** 47.5%

**Q.** With `c1ccc(-c2nc(-c3ccccn3)no2)cc1` as the molecule, how does the inhibition read?
**A.** 89.5%

**Q.** Which inhibition does the source give for `Cc1cc(S(=O)(=O)c2ccc(Cl)cc2)nc(S(=O)(=O)c2ccc(Cl)cc2)c1C#N` here?
**A.** 99.1%

**Q.** `O=C(c1ccco1)N1CCN(C(c2ccccc2Cl)c2nnnn2Cc2cccs2)CC1` (stereo not drawn) was tested. Which inhibition did it give?
**A.** 63%

**Q.** `CC1=NOC(=O)/C1=C\c1ccc(-c2ccccc2Br)o1` was tested. Which inhibition did it give?
**A.** 99.2%

**Q.** With `Cc1nc(C)c(C(=O)N/N=C/c2cc(Br)ccc2O)s1` as the molecule, how does the inhibition read?
**A.** 101%

**Q.** `COc1ccc(-n2c(O)c(/C=N/Nc3nc(C)cc(C)n3)c3ccccc3c2=O)cc1OC` was tested. Which inhibition did it give?
**A.** 57.2%

**Q.** `CC(C)CC1C(=O)N(Cc2cn(Cc3ccco3)nn2)CCS(=O)(=O)N1Cc1ccc(-c2ccc(F)cc2)cc1` (stereo not drawn) was tested. Which inhibition did it give?
**A.** 39%

**Q.** `CCCCCCCn1c(=N)n(CC(=O)c2ccco2)c2ccccc21` was tested. Which inhibition did it give?
**A.** 102%

**Q.** `Cc1nc(-c2ccc(NC(=O)c3ccco3)cc2)cs1` was tested. Which inhibition did it give?
**A.** 98.9%

**Q.** How did the inhibition turn out when `CC1CCN(c2ccc(-c3cccs3)nn2)CC1` was run?
**A.** 90.2%

**Q.** With `O=C(O)c1cccc(COc2ccccc2Cl)c1` as the molecule, how does the inhibition read?
**A.** 96.7%

**Q.** How did the inhibition turn out when `CC(=O)c1ccc(-c2cnc3c(NC=O)cc(-c4ccccc4Oc4ccccc4)cn23)cc1` was run?
**A.** 38.3%

**Q.** Which inhibition does the source give for `O=C(Nc1nc2ccccc2[nH]1)c1ccccc1F` here?
**A.** 97.3%

**Q.** `CN[C@H]1C[C@H]2c3[nH]c4ccc(-c5ccc(OC)cc5)cc4c3CCN2C(=O)[C@H]1[C@H](C)O` was tested. Which inhibition did it give?
**A.** 102%
